# ELG1 DNA repair – blocks ELG1-dependent DNA repair in HEK293T cells; actives 2.3% (n = 330,000); HEK293T ELG1-luciferase reporter, luminescence, 16 h; DNA damage induced by 5-fluorouridine; Potency, µM (doses to about 46.1 µM), hits mostly inhibitors; note: nearly all actives have a fitted effect of over 55% in size
#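 Quantitative HTS, concentration-response format. 2,000 cells/well co-treated with 5-fluorouridine and compound, 16 hr in 5% CO2 at 37 °C; ONE-Glo luminescence read after 30 min.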
# NPC1 promoter act – activators of NPC1 promoter | Huh7 NPC1 promoter luciferase reporter, 24 h | Potency, µM (series often up to 9.22 µM), usual class: activators | actives 2.4% (n = 320,000); note: nearly all actives have a fitted effect of over 60% in size
#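 Luminescence from an NPC1 promoter-driven luciferase reporter in stably transfected Huh7 cells was measured after 24 h compound treatment at 37 °C, followed by 10 min ambient incubation with luciferase detection reagent.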
# FLuc counter – firefly luciferase modulation, counter-screen for miR-21 project | actives 6.9% (n = 360,000) | P08659 | AID 588342 | purified FLuc, Km substrates, luminescence inhibition | Potency, µM (highest dose often 57.5 µM), most hits filed as inhibitors; note: nearly all actives have a fitted effect of over 55% in size
# Target sequence (P08659 whole entry, looked up): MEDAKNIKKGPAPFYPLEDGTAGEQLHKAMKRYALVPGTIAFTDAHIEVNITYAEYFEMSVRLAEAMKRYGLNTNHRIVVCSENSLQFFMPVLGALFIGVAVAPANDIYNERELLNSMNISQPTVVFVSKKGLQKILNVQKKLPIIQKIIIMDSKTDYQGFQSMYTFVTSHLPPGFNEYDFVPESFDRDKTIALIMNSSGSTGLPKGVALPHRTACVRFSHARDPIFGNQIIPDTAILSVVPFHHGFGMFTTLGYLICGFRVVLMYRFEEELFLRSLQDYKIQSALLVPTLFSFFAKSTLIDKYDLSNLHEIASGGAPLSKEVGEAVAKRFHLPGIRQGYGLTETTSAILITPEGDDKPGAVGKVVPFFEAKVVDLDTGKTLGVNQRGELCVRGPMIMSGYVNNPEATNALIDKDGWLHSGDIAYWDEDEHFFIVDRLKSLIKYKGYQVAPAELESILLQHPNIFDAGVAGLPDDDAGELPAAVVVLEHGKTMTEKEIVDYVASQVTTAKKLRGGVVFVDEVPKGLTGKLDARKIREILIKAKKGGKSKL
#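 Biochemical qHTS of compounds, final roughly 60 µM downward over six points, against 10 nM purified firefly luciferase using Km concentrations of substrates (10 uM D-luciferin, 10 uM ATP) in Tris acetate pH 7.5 buffer; luminescence output.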
# Rab9 prom act – activators of Rab9 promoter | Huh7 Rab9 promoter-luciferase reporter, luminescence, 24 h | Potency, µM (highest dose often 9.22 µM), most hits filed as activators | actives 2.8% (n = 320,000) | AID 485297; note: nearly all actives have a fitted effect of over 60% in size
#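 Steps: seed 1500 Huh7 Rab9-luc cells per well, rest 2 h at 37 °C; add compound in DMSO; incubate 24 h; add luciferase reagent, 10 min ambient; read luminescence.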
# SMN2 splice enh – increases expression of the SMN2 splice variant. HEK293 SMN2-luciferase splicing reporter, luminescence, 30-36 h. actives 2.8% (n = 210,000). Potency, µM (highest dose often 46.1 µM), most hits filed as activators; note: nearly all actives have a fitted effect of over 55% in size
#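 HEK293 cells carry an SMN2 […]–luciferase reporter in which exon 7 inclusion puts luciferase in frame. Cells were plated 10-12 h before compound addition, then incubated 30-36 h at 37C. ONE-Glo luminescence was read; sodium butyrate at 4.5 mM final served as control.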
# ELG1 genotox – inducers of genotoxicity in HEK293T ELG1-luciferase cells; HEK293T ELG1-luciferase reporter, luminescence, 16 h; Potency, µM (highest dose often 46 µM), usual class: activators; actives 1.3% (n = 330,000); AID 504466; note: nearly all actives have a fitted effect of over 60% in size
#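 Screening used a luciferase reporter fused to human ELG1 in HEK293T cells. Luminescence was read on a CCD plate imager after 16 hr exposure and 30 min ONE-Glo incubation.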
# A number is an active result; . = inactive; ? = inconclusive; / = no result shown. Rows were chosen to be rich in hits. Some 9.3% of all compounds tested hit in one or more screens of this group. Calls come from the whole dose curve; as a rule, active = well fitted curve in the direction sought with a large enough effect; inconclusive = small, poorly fitted or top-dose-only effect, or another doubt; inactive = no such curve, though single readings can be large; an effect the other way counts as inactive or inconclusive.
SMILES,ELG1 DNA repair,NPC1 promoter act,FLuc counter,Rab9 prom act,SMN2 splice enh,ELG1 genotox
COCCCn1c(-c2cccc(Cl)c2)nc2c1c(=O)[nH]c(=O)n2Cc1ccccc1,?,.,.,.,/,.
O=C(COC(=O)c1ccccc1Nc1ccccc1)c1ccccc1,?,.,13µM,.,.,.
O=C(NC1=NCCS1)c1ccc(Cl)c(Cl)c1,?,0.631µM,4.78µM,0.631µM,/,?
Nc1[nH]ncc1N=Nc1ccc(Cl)cc1,?,.,13.5µM,?,.,18.4µM
O=C(CC1SC(=Nc2ccc(OC(F)F)cc2)N(CCC2=CCCCC2)C1=O)Nc1ccccc1F (configuration not stated),?,.,.,.,.,.
CCCCCn1nc(C(=O)OCc2nnc(-c3ccccc3)o2)c2ccccc2c1=O,.,.,.,.,/,.
Cc1c(C(=O)Nc2ccccn2)sc2nc3n(c(=O)c12)CCC3,?,1.3µM,9.5µM,0.89µM,/,?
Cc1ccc(CN(Cc2cc3cc4c(cc3[nH]c2=O)OCCO4)Cc2nnnn2Cc2ccco2)cc1,23µM,.,.,.,.,.
CC(=O)c1cccc(NC(=O)c2cc(-c3ccco3)nc3ccccc23)c1,?,.,.,.,/,.
C/C(=N/NC(=O)c1ccccn1)c1ccc(O)cc1,?,3.5µM,24µM,2.8µM,/,16µM
CCN(C(=O)c1cc2c(Cl)nc3ccc(C)cc3c2s1)c1cc(OC)ccc1OC,/,/,.,/,.,/
Cc1ccc(-c2n[nH]c3c2C(c2ccc(C(C)(C)C)cc2)NC3=O)cc1 (configuration not stated),/,/,.,/,.,/
NS(=O)(=O)c1ccc(NC2=CC(=O)C(=O)c3ccccc32)cc1,10.3µM,.,.,.,/,.
O=C(CN(Cc1ccccc1Cl)C(=O)c1csnn1)NCc1ccccc1,.,.,.,.,/,.
COc1ccccc1NC(=O)COc1ccc2ccccc2c1,?,.,15µM,.,/,.
CSCCC(NC(=O)c1cccc([N+](=O)[O-])c1)C(=O)OCC(=O)N1CCCC1=O (configuration not stated),.,.,.,.,/,.
C/C(=N\Nc1nc(C(=O)O)cs1)c1ccccc1,?,.,17µM,.,.,.
CC(C(=O)NCc1ccco1)n1cc([N+](=O)[O-])cn1 (configuration not stated),.,.,.,.,.,.
CC(C)CC1c2[nH]c3ccccc3c2CCN1C(=O)c1cnccn1 (configuration not stated),?,3.55µM,10.7µM,3.55µM,/,?
Oc1ccc(-c2nccc(-c3ccccn3)n2)cc1,?,?,17µM,?,/,?
O=C1N[C@@H](Cc2c[nH]c3ccccc23)COC(=O)[C@H](Cc2ccc(F)cc2)C/C=C\C[C@@H]1CC(=O)N(CCO)Cc1ccccc1,23.1µM,/,/,/,/,.
O=S(=O)(Nc1nc2ccccc2nc1NCc1ccco1)c1ccccc1,.,.,.,.,.,.
CC(C)(C)OC(=O)C[C@H]1C/C=C\C[C@@H](CC(=O)N(CCO)Cc2ccccc2)C(=O)NC[C@H](c2ccccc2)OC1=O,18.3µM,/,/,/,/,.
CCN(c1ccccc1)S(=O)(=O)c1ccc(NC(=S)NC(=O)c2cccs2)cc1,13µM,.,.,.,.,.
O=C(COC(=O)CCCSc1nc2ccccc2[nH]1)Nc1ccc(Cl)cc1,.,.,19µM,.,.,.
SMILES,ELG1 DNA repair,NPC1 promoter act,FLuc counter,Rab9 prom act,SMN2 splice enh,ELG1 genotox
O=C(Nc1ccc(-c2csc(Nc3ccc(Cl)cc3)n2)cc1)c1ccccc1,.,/,/,/,/,.
Oc1ccc(Cl)cc1C=Nc1ccccc1Br,.,.,.,.,.,.
CCc1ccc(NC(=O)CSc2nc3ccccc3nc2Cc2ccccc2OC)cc1,/,/,.,/,/,/
COc1ccc(NC(=O)c2cc(-c3ccco3)on2)c(OC)c1,.,.,.,.,/,.
COc1cccc(C(=O)O/N=C(\N)c2ccc([N+](=O)[O-])cc2)c1,?,.,2.4µM,.,.,.
CC(=O)c1cc2c(cc1N(C(=O)Cn1nnc3ccccc31)C(C(=O)NCCC(C)C)c1cccnc1)OCO2 (configuration not stated),.,.,.,.,/,.
CC(C)OCCOc1ccc2oc(-c3ccco3)cc(=O)c2c1,?,?,24µM,?,/,.
O=C(/C=C/c1cccc([N+](=O)[O-])c1)Nc1cccc(NC(=O)c2ccco2)c1,21µM,.,19µM,.,.,.

# From PubChem
